High-throughput results from PubChem BioAssay.
MLLE-PAM2 inh: inhibitors of microRNA-mediated deadenylation, human PABP1 MLLE binding; AID 588489; actives 0.36% (n = 360,000); P11940; GST-MLLE / FITC-PAM2 fluorescence polarization; inhibition, % at 20 µM; in the data active = inhibition above about 35%, passing the limit was not always enough
PABP FP inh: blocks human PABP binding to poly(A) RNA. P11940. fluorescence polarization. calls only at 35 µM. actives 1% (n = 290,000). AID 2014;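 note: calls also rest on retests at 20 µM and on dose response follow-up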
eIF4E 4G PPI: blocks eIF4E binding to eIF4G; TR-FRET eIF4E-eIF4GI(517-606) binding, 2 h; actives 0.37% (n = 220,000); inhibition, % at 21.7 µM; AID 782;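 active = inhibition above about 30%, limit read from the data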
eIF4H inh: inhibitors of RNA binding by human eIF4H; inhibition, % at 35 µM; eIF4H fluorescence polarization binding assay; actives 0.94% (n = 290,000); AID 2012; Q15056;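 note: calls also rest on retests at 20 µM and on dose response follow-up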
Of the large screens only hits and unclear results are named; the others gave an inactive call; [ ] = another dose, or the depositor's remark. Most compounds without a hit are left out; they make up all but 1.5% or so of the library. Unless noted, the rule behind the calls is not given here.

CN1CCN(c2ccc(CNC(=O)c3ccc(-c4ccc(F)c(F)c4)c4ccoc34)cc2)CC1	none (no result: PABP FP inh, eIF4E 4G PPI, eIF4H inh)
CCNC(=O)C1(C)CCCN(Cc2ccc(-n3ccnc3)cc2)C1 (configuration not stated)	none (no result: PABP FP inh, eIF4E 4G PPI, eIF4H inh)
Nc1ccccc1NC1=CC(=O)CC(c2ccco2)C1 (configuration not stated)	PABP FP inh active, eIF4H inh 91
CC(NC(=O)c1ccc(Cn2cc([N+](=O)[O-])cn2)o1)c1ccccc1 (configuration not stated)	eIF4E 4G PPI 36[fluorescence artefact?]
O=C(/C=C/c1ccco1)NC(=S)Nc1ccc(C(=O)O)cc1	PABP FP inh active, eIF4H inh 97 (no result: eIF4E 4G PPI)
O=C(CCl)Nc1ccc(N=Nc2ccccc2)cc1	eIF4H inh active
CCC(CC)COC(=O)C(C#N)c1nc2ccccc2nc1N1CCN(CC)CC1 (configuration not stated)	PABP FP inh active, eIF4H inh 81
CC(=O)c1ccc2c(c1)N(CCCN(C)C)c1ccccc1S2	MLLE-PAM2 inh 50 (no result: PABP FP inh, eIF4E 4G PPI, eIF4H inh)
CC(=O)NC(c1ccccc1)c1nc(-c2ccc3ccccc3c2)cs1 (configuration not stated)	none (no result: PABP FP inh, eIF4E 4G PPI, eIF4H inh)
O=C(N/N=C/c1ccc(-c2ccc(S(=O)(=O)Nc3ncccn3)cc2)o1)c1cc2ccccc2cc1O	PABP FP inh active, eIF4H inh 82.6
CC1=C(C(=O)N(C(C)C)C(C)C)CC(CC(=O)NC(c2ccccc2)c2ccccc2)C(=O)N1CCC1=CCCCC1 (configuration not stated)	none (no result: PABP FP inh, eIF4E 4G PPI, eIF4H inh)
Oc1c(Cl)cc(CN2CCOCC2)c2cccnc12	none (no result: PABP FP inh, eIF4E 4G PPI, eIF4H inh)
CC1(C)CC(=O)C=C(NNC(=O)c2cccnc2)C1	none
Cc1cc(Br)cn2c(Cc3ccsc3)c(C3CCCCC3)nc12	none (no result: PABP FP inh, eIF4E 4G PPI, eIF4H inh)
C=CCN=c1scc(-c2ccco2)n1/N=C/c1ccc(O)c(O)c1O	PABP FP inh active, eIF4H inh 92
C/C(=N\NC(=O)c1ccc(C)cc1C)c1ccc2c(c1)Nc1ccccc1S2	none
c1ccc(CSc2nnc(-c3ccco3)n2Cc2ccco2)cc1	none
CN1CCN(C(c2ccc(C(F)(F)F)cc2)c2cc(Cl)c3cccnc3c2O)CC1 (configuration not stated)	none (no result: MLLE-PAM2 inh, eIF4E 4G PPI)
CC1(C(=O)Nc2nccs2)CCN1C(=O)CC(c1ccccc1)c1ccccc1 (configuration not stated)	none (no result: PABP FP inh, eIF4E 4G PPI, eIF4H inh)
Cc1ccc(-n2[nH]c(C)c(/C=N/n3c(C)nc4ccccc4c3=O)c2=O)cc1	none
COc1ccc(C)cc1-n1nnnc1SCn1nnc2ccccc2c1=O	MLLE-PAM2 inh 46.2
COc1cccc(-c2ccc3c(c2)O[C@H](CN(C)C(=O)c2ccccc2F)[C@H](C)CN([C@H](C)CO)S3(=O)=O)c1	none (no result: PABP FP inh, eIF4E 4G PPI, eIF4H inh)
COCCNC(=O)C1(C)CCN(C(=O)c2sccc2C)C1 (configuration not stated)	none (no result: PABP FP inh, eIF4E 4G PPI, eIF4H inh)
COc1ccc(CC(=O)N/N=C/c2ccc(-c3cccc(C(=O)O)c3)o2)cc1OC	PABP FP inh active, eIF4H inh 81
CCCCNC(=O)C(C#N)c1nc2ccccc2nc1N1CCN(Cc2ccc3c(c2)OCO3)CC1 (configuration not stated)	none (no result: PABP FP inh, eIF4E 4G PPI, eIF4H inh)
Cc1ccc(S(=O)(=O)CCC(=O)OCC(=O)Nc2cccc(S(=O)(=O)N3CCCCC3)c2)cc1	none (no result: PABP FP inh, eIF4E 4G PPI, eIF4H inh)
CC(C)c1ccc(CC(=O)N2CCC2(C)C(=O)NCc2cccc3ccccc23)cc1 (configuration not stated)	none (no result: PABP FP inh, eIF4E 4G PPI, eIF4H inh)
O=C(Oc1c(CN2CCOCC2)cc(Cl)c2cccnc12)c1ccccc1	none
CCOc1ccc(-c2cc(C(=O)Nc3cccc(C(F)(F)F)c3)[nH]n2)c(C)c1	none (no result: PABP FP inh, eIF4E 4G PPI, eIF4H inh)
Cc1c2ccccc2nc2c(F)c(NCCO)c(F)c(F)c12	none
O=C(NN1C(=O)C2CC=C(Cl)CC2C1=O)c1ccncc1 (configuration not stated)	PABP FP inh active, eIF4H inh inconclusive
O=C(COc1ccccc1)Nc1nc(-c2ccncc2)cs1	MLLE-PAM2 inh 35 (no result: eIF4E 4G PPI)
Cc1ccc(NC(=O)c2cc(N3C(=O)C=CC3=O)ccc2Cl)cc1C	PABP FP inh active, eIF4H inh inconclusive
O=C(/C=C/c1ccco1)NC(=S)NNC(=O)c1ccco1	PABP FP inh active
O=C(Nc1cccc(Oc2ccccc2)c1)C1Cc2c(-c3cccc(F)c3)ccnc2O1 (configuration not stated)	none (no result: PABP FP inh, eIF4E 4G PPI, eIF4H inh)
O=C(O)C/C(=C\c1cc(Cl)c2c(c1)OCO2)c1nc2ccccc2s1	eIF4H inh 94 (no result: eIF4E 4G PPI)
